Results published in article PMC4242493, “Sequence specificity incompletely defines the genome-wide occupancy of Myc”.
Over roughly 33,000 sequences, “normalized occupancy” has its median near 0.075; the highest 2% begin near 0.095. Shown is part of a subset that was picked to be rich in the highest values.

The sequences below were run against MaxL homodimer (Homo sapiens, UniProt P61244 1-160) (assay: universal protein-binding microarray (PBM); PBS-based mixture, 10 nM His-tagged protein dimer, 2% milk, 200 ng/uL BSA, 50 ng/uL salmon testes DNA, 0.02% TX-100; detection with Alexa 488 anti-His antibody;; high values mean tight binding). Conditions: protein: recombinant; tags: C-terminal His-tag (pET21a); chain copies: 2; dsDNA, one strand shown.
Chain of MaxL homodimer (P61244 whole entry): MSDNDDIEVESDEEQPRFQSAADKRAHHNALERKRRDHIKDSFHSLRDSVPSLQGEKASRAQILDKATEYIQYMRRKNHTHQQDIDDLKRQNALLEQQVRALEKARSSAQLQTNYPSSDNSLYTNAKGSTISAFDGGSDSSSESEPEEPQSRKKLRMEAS
In short: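 Binding occupancy is a fluorescence intensity normalised to the intensity of the highest-ranked sequence word. Those intensities came from 8-mers on Agilent 4 x 44 K 'all 10-mer' universal arrays incubated with 10 nM His-tagged protein dimer. Bound protein was detected with 10 ng/μL fluorophore-conjugated anti-His antibody before scanning on a GenePix 4400A.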

| Sequence | binding signal |
| --- | --- |
| GAGCATCA | 0.0734 normalized occupancy |
| AGAGATTC | 0.0757 normalized occupancy |
| AGATGCGG | 0.0753 normalized occupancy |
| GATCATGC | 0.101 normalized occupancy |
| ATGCGAGG | 0.0841 normalized occupancy |
| ACCATGTG | 0.225 normalized occupancy |
| ACACGCTG | 0.108 normalized occupancy |
| GTGTCGTA | 0.0815 normalized occupancy |
| GGCTATCA | 0.0738 normalized occupancy |
| AAAACGTA | 0.0744 normalized occupancy |
| CTTCGCTA | 0.0727 normalized occupancy |
| GTAATAAA | 0.076 normalized occupancy |
| GACCATGC | 0.109 normalized occupancy |
| AGCACGTA | 0.0853 normalized occupancy |
| ATAGCATA | 0.0872 normalized occupancy |
| ATTCCATC | 0.0772 normalized occupancy |
| CTATGGCA | 0.0779 normalized occupancy |
| CGTGGGAA | 0.089 normalized occupancy |
| CACATGTA | 0.147 normalized occupancy |
| TATATGCA | 0.0896 normalized occupancy |
| GCGTGCTA | 0.117 normalized occupancy |
| AAAGTGGA | 0.0743 normalized occupancy |
| AACACTAC | 0.0726 normalized occupancy |
| AACAGGTG | 0.102 normalized occupancy |
| AACGCATC | 0.0731 normalized occupancy |

| Sequence | binding signal |
| --- | --- |
| CGCATTTC | 0.0783 normalized occupancy |
| CAAGCGAA | 0.0755 normalized occupancy |
| ATGTGCGG | 0.104 normalized occupancy |
| GCCATGGC | 0.0823 normalized occupancy |
| CAGATGCG | 0.078 normalized occupancy |
| AACCCATG | 0.0961 normalized occupancy |
| TCAGACGA | 0.0739 normalized occupancy |
| ACATGCAC | 0.0954 normalized occupancy |
| GCATGTAC | 0.0973 normalized occupancy |
| ACTCACAT | 0.0886 normalized occupancy |
| GGCGTGTA | 0.0895 normalized occupancy |
| ATTACCTA | 0.0784 normalized occupancy |
| CCCTGCGG | 0.0745 normalized occupancy |
| GCGTGATA | 0.1 normalized occupancy |
| CGTGCGTA | 0.0916 normalized occupancy |
| CGCGCGTC | 0.075 normalized occupancy |
| ACCGCGTA | 0.0727 normalized occupancy |
| CTGCACGC | 0.0997 normalized occupancy |
| GCTCCTAA | 0.0767 normalized occupancy |
| CATGTGCA | 0.149 normalized occupancy |
| CAAGCGCG | 0.0759 normalized occupancy |
| CCCTCGAA | 0.0795 normalized occupancy |
| ACAGGTGA | 0.084 normalized occupancy |
| CTATGTAC | 0.0847 normalized occupancy |
| GGGTTCTA | 0.0754 normalized occupancy |

| Sequence | binding signal |
| --- | --- |
| ACAATGTA | 0.085 normalized occupancy |
| ATCATGCA | 0.0894 normalized occupancy |
| AACGTGCG | 0.108 normalized occupancy |
| CCTTAGCC | 0.0725 normalized occupancy |
| AACCACGA | 0.0902 normalized occupancy |
| ATTGTTAA | 0.0765 normalized occupancy |
| CACATTGC | 0.0923 normalized occupancy |
| ACATGATA | 0.0928 normalized occupancy |
| CATCGTGC | 0.0886 normalized occupancy |
| CACACACG | 0.0916 normalized occupancy |
| CCCACGCG | 0.148 normalized occupancy |
| AAGAACTC | 0.0732 normalized occupancy |
| CATATGTA | 0.0972 normalized occupancy |
| ATATGGGA | 0.0957 normalized occupancy |
| ATCACGCC | 0.0864 normalized occupancy |
| ATGCCACG | 0.101 normalized occupancy |
| CAACATTA | 0.0824 normalized occupancy |
| GCATGCAC | 0.11 normalized occupancy |
| CAGCATAG | 0.0739 normalized occupancy |
| CGCGCTTC | 0.0753 normalized occupancy |
| ACTTTGTC | 0.0738 normalized occupancy |
| TCACGTAA | 0.086 normalized occupancy |
| GACACGCC | 0.0849 normalized occupancy |
| ATATGGCG | 0.0846 normalized occupancy |
| GAACACGC | 0.108 normalized occupancy |

| Sequence | binding signal |
| --- | --- |
| ACATGCGC | 0.109 normalized occupancy |
| GCATGGAC | 0.0979 normalized occupancy |
| CTACATGC | 0.089 normalized occupancy |
| CATATGGA | 0.095 normalized occupancy |
| CGCAGTAC | 0.0724 normalized occupancy |
| AGGCGTTC | 0.0755 normalized occupancy |
| CAGCAGAG | 0.0727 normalized occupancy |
| AATGCTGG | 0.0789 normalized occupancy |
| GGCGGTGA | 0.0725 normalized occupancy |
| CGCGTGGC | 0.154 normalized occupancy |
| ACACCACA | 0.083 normalized occupancy |
| CATGGTAG | 0.0879 normalized occupancy |
| TAATTGCA | 0.0767 normalized occupancy |
| CTAGTGGC | 0.0765 normalized occupancy |
| CACGCTGC | 0.131 normalized occupancy |
| TATGCTGA | 0.0773 normalized occupancy |
| GACGCTTA | 0.0768 normalized occupancy |
| CACGATGG | 0.0884 normalized occupancy |
| CTTACAAC | 0.0757 normalized occupancy |
| TAGTTAAA | 0.0739 normalized occupancy |
| GCACGCAC | 0.0902 normalized occupancy |
| AAGCACGC | 0.0949 normalized occupancy |
| ACGTAGCG | 0.0805 normalized occupancy |
| AAAGCAGT | 0.0719 normalized occupancy |
| AGGGGTGA | 0.082 normalized occupancy |

| Sequence | binding signal |
| --- | --- |
| CGCGACGA | 0.0728 normalized occupancy |
| AATGTGAA | 0.0782 normalized occupancy |
| ACAACCGA | 0.0733 normalized occupancy |
| ACATGCTA | 0.106 normalized occupancy |
| AACAAATT | 0.0736 normalized occupancy |
| TCACGAGA | 0.0875 normalized occupancy |
| CCAACAAG | 0.0776 normalized occupancy |
| CGGCGTGC | 0.0923 normalized occupancy |
| AATGCGTA | 0.0846 normalized occupancy |
| CACACATC | 0.0888 normalized occupancy |
| GTAAATCA | 0.0784 normalized occupancy |
| GATGTGGA | 0.0847 normalized occupancy |
| AGGGTGGA | 0.074 normalized occupancy |
| CCACGCCA | 0.0991 normalized occupancy |
| CCACATCA | 0.0798 normalized occupancy |
| ACGTGTAT | 0.117 normalized occupancy |
| CTCGTGGC | 0.119 normalized occupancy |
| AATCACGA | 0.0856 normalized occupancy |
| CCCTAATA | 0.0744 normalized occupancy |
| ACGCCACT | 0.0784 normalized occupancy |
| ACGTGTAA | 0.1 normalized occupancy |
| GGTGGGAC | 0.0719 normalized occupancy |
| GGGTGCTA | 0.0789 normalized occupancy |
| TCAGGCAA | 0.0718 normalized occupancy |
| AAAATAGG | 0.076 normalized occupancy |

| Sequence | binding signal |
| --- | --- |
| AGTGTGCA | 0.0821 normalized occupancy |
| CATCAAGC | 0.0726 normalized occupancy |
| CCCCAAAA | 0.0734 normalized occupancy |
| CACCCATC | 0.0827 normalized occupancy |
| CATATTGA | 0.0806 normalized occupancy |
| ACCACGCA | 0.0954 normalized occupancy |
| AAGCGTGA | 0.0961 normalized occupancy |
| AACACGTT | 0.128 normalized occupancy |
| AATTATCG | 0.0772 normalized occupancy |
| ACGTACAG | 0.0776 normalized occupancy |
| ATCGTGAC | 0.0839 normalized occupancy |
| AATGCAGA | 0.0752 normalized occupancy |
| CACACGTC | 0.0858 normalized occupancy |
| TCTTATCA | 0.0736 normalized occupancy |
| AAACGTCG | 0.0737 normalized occupancy |
| AGGTGTAC | 0.0803 normalized occupancy |
| AAGCATAT | 0.0839 normalized occupancy |
| AGCATCCG | 0.0757 normalized occupancy |
| AGCTGAAA | 0.0723 normalized occupancy |
| ATGTGGAG | 0.0861 normalized occupancy |
| AACATCTG | 0.0767 normalized occupancy |
| GTATGCGA | 0.0727 normalized occupancy |
| AAGGTGCG | 0.077 normalized occupancy |
| CACATGCG | 0.159 normalized occupancy |
| AGAATGGC | 0.0756 normalized occupancy |

| Sequence | binding signal |
| --- | --- |
| CATACACC | 0.0901 normalized occupancy |
| CGCGCGCC | 0.0783 normalized occupancy |
| ACCAAGCG | 0.0722 normalized occupancy |
| AGCACACA | 0.0906 normalized occupancy |
| AGAGCATC | 0.0755 normalized occupancy |
| CAGCGTGA | 0.104 normalized occupancy |
| CAAGCGAG | 0.0757 normalized occupancy |
| CTAGGAGA | 0.0761 normalized occupancy |
| CTCCCGAA | 0.0776 normalized occupancy |
| ATGATGTG | 0.088 normalized occupancy |
| GCGTGGTA | 0.111 normalized occupancy |
| CTACACGC | 0.0967 normalized occupancy |
| CGTGTGGA | 0.0865 normalized occupancy |
| CGCGTTTC | 0.0778 normalized occupancy |
| AGTATGAG | 0.0766 normalized occupancy |
| CGCGCGCG | 0.0873 normalized occupancy |
| CAGTAAAC | 0.0746 normalized occupancy |
| CTCAACCC | 0.072 normalized occupancy |
| GATATGCA | 0.0792 normalized occupancy |
| CGCCTCTC | 0.0756 normalized occupancy |
| CACGCATG | 0.121 normalized occupancy |
| CACCGTGC | 0.0868 normalized occupancy |
